# In PubChem BioAssay (NCATS):
# Results filed as inconclusive are left out. Entries that show only a call come without a potency. Activity calls are given as the source filed them. Unless noted, calls follow the shape of the dose curve; as a rule, active = well fitted curve in the direction sought with a large enough effect; inconclusive = small, poorly fitted or top-dose-only effect, or another doubt; inactive = no such curve, though single readings can be large; an effect the other way counts as inactive or inconclusive.
# Experiments:
# [1] = biological target: Ubiquitin carboxyl-terminal hydrolase 1 (Homo sapiens) (UniProt O94782); test: Inhibitors of USP1/UAF1: Pilot qHTS (AID 504865);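 also: rhodamine fluorescence freed from ubiquitin-rhodamine substrate followed over time; top concentration of the series differs between compounds; nearly all actives have a fitted effect of over 35% in size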
# Ubiquitin carboxyl-terminal hydrolase 1 (Homo sapiens), sequence (O94782 whole entry, looked up): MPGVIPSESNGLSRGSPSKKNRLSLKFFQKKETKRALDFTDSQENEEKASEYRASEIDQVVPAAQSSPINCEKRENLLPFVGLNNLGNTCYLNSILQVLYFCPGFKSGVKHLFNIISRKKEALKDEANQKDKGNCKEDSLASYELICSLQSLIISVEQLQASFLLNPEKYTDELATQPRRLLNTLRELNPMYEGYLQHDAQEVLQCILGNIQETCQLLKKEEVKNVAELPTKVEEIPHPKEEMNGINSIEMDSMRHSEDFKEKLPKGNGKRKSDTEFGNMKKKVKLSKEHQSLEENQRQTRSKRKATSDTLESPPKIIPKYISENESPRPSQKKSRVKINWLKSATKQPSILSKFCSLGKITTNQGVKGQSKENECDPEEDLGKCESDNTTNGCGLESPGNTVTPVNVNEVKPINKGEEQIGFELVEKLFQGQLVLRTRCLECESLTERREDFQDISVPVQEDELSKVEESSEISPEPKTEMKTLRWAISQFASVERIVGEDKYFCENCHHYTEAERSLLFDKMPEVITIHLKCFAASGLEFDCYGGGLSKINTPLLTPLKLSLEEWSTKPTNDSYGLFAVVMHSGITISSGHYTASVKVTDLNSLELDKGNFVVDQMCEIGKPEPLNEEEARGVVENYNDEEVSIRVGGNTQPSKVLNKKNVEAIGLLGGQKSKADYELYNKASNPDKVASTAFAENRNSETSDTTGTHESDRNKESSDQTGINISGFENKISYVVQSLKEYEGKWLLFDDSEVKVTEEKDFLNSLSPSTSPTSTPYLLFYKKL
# How it was run: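 USP1/UAF1 complex (1nM) preincubated with compound 15 min at room temperature, then Ub-Rho substrate (150nM final) added. Fluorescence read kinetically at 480/540 nm, 6 reads every 60 seconds. Buffer: 50mM HEPES pH 7.8, 0.5mM EDTA, 0.1 mg/ml BSA, 1mM TCEP, 0.01% Tween-20.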
# [2] = biological target: Luciferin 4-monooxygenase (Photinus pyralis) (UniProt P08659); test: Biochemical firefly luciferase enzyme assay for NPC (AID 624030);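 also: purified P. pyralis luciferase at 10 nM with luciferin and ATP substrate; nearly all actives have a fitted effect of over 70% in size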
# Luciferin 4-monooxygenase (Photinus pyralis), sequence (P08659 whole entry, looked up): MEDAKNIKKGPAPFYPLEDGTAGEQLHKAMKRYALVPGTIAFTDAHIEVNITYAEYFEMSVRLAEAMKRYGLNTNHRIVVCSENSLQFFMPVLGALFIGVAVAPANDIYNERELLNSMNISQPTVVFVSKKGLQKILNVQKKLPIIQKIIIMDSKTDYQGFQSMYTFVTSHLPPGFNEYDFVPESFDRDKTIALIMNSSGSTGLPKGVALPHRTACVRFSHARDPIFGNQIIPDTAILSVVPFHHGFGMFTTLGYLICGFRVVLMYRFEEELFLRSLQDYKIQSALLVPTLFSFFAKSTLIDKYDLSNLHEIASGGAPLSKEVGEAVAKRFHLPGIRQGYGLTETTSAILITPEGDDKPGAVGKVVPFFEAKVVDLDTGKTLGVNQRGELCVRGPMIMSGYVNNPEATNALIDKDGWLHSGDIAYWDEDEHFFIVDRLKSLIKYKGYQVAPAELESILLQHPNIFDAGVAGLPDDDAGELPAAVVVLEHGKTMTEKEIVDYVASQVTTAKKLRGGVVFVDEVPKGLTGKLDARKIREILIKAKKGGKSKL
# How it was run: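 Direct inhibition of firefly luciferase enzyme (10 nM final, 50 mM Tris Acetate) assessed by luminescence within 5 minutes. Percent activity scaled between DMSO and PTC124 positive control, with concentration-effect curves classified by fit quality and response.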
# [3] = S16 Schwann cell viability assay (CellTiter-Glo assay) (AID 624031);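 also: native untransfected S16 rat Schwann cells; cellular ATP luminescence as a viability measure; nearly all actives have a fitted effect of over 70% in size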
# How it was run: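 Cells were seeded at 500-750 per well in phenol red-free DMEM with 10% FBS and left overnight. Compounds or DMSO were pinned in, incubation ran 24 h at 37 °C/5% CO2, then CellTiter-Glo reagent was added and luminescence measured.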
# [4] = S16 Schwann cell PMP22 intronic element firefly luciferase assay (AID 624032); also: nearly all actives have a fitted effect of over 30% in size
# How it was run: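 Luciferase reporter of PMP22 intronic-element expression in stably transfected S16 rat Schwann cells, read by ONE-Glo luminescence after 24 h compound exposure at 37 C. Activity scaled between DMSO (0%) and positive-control PTC124; concentration-effect curves quality-classified.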
# [5] = S16 Schwann cell PMP22 intronic element beta-lactamase assay (AID 624044; calls by dose curve; also: nearly all actives have a fitted effect of over 15% in size)
# How it was run: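 Beta-lactamase reporter under a PMP22 intronic regulatory element in stable S16 rat Schwann cells; 24 h compound exposure. 460 nm blue signal normalized between DMSO (0%) and potassium clavulanate, with 535 nm FRET tracking viability; curves classed by r2 and response.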
# 7G8 = test: qHTS profiling for inhibitors of Plasmodium falciparum proliferation (AID 504749); also: nearly all actives have a fitted effect of over 60% in size; also: potency is read from the fitted curve at half-maximal effect; conditions: P. falciparum in erythrocytes, SYBR Green DNA, 72 h; series mostly up to 28.7 µM
# How it was run: (§1)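 SYBR Green fluorescence of parasite DNA, read after lysis and overnight dark incubation, measured growth over 72 h in erythrocyte culture at 0.3% parasitemia and 2.5% hematocrit. Data normalised to DMSO and 0.29 uM artemisinin, with plate-drift correction.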
# AA1029 = test: as above; conditions: P. falciparum in erythrocytes, SYBR Green DNA, 72 h; series mostly up to 28.7 µM
# How it was run: as §1
# C2A = test: as above; conditions: P. falciparum in erythrocytes, SYBR Green DNA, 72 h; series mostly up to 28.7 µM
# How it was run: as §1
# CP185 = test: as above; conditions: P. falciparum in erythrocytes, SYBR Green DNA, 72 h; series mostly up to 28.7 µM
# How it was run: as §1
# CP194 = test: as above; conditions: P. falciparum in erythrocytes, SYBR Green DNA, 72 h; series mostly up to 28.7 µM
# How it was run: as §1
# CP201 = test: as above; conditions: P. falciparum in erythrocytes, SYBR Green DNA, 72 h; series mostly up to 28.7 µM
# How it was run: as §1
# CP211 = test: as above; conditions: P. falciparum in erythrocytes, SYBR Green DNA, 72 h; series mostly up to 28.7 µM
# How it was run: as §1
# CP238 = test: as above; conditions: P. falciparum in erythrocytes, SYBR Green DNA, 72 h; series mostly up to 28.7 µM
# How it was run: as §1
# CP252 = test: as above; conditions: P. falciparum in erythrocytes, SYBR Green DNA, 72 h; series mostly up to 28.7 µM
# How it was run: as §1
# CP262 = test: as above; conditions: P. falciparum in erythrocytes, SYBR Green DNA, 72 h; series mostly up to 28.7 µM
# How it was run: as §1
# CP297 = test: as above; conditions: P. falciparum in erythrocytes, SYBR Green DNA, 72 h; series mostly up to 28.7 µM
# How it was run: as §1
# CP329 = test: as above; conditions: P. falciparum in erythrocytes, SYBR Green DNA, 72 h; series mostly up to 28.7 µM
# How it was run: as §1
# ICS = test: as above; conditions: P. falciparum in erythrocytes, SYBR Green DNA, 72 h; series mostly up to 28.7 µM
# How it was run: as §1
# P93_24 = test: as above; conditions: P. falciparum in erythrocytes, SYBR Green DNA, 72 h; series mostly up to 28.7 µM
# How it was run: as §1
# TAB109 = test: as above; conditions: P. falciparum in erythrocytes, SYBR Green DNA, 72 h; series mostly up to 28.7 µM
# How it was run: as §1
Structure (SMILES),Potency [1],outcome [2],Potency [3],Potency [4],outcome [5],Potency (7G8),Potency (AA1029),Potency (C2A),Potency (CP185),Potency (CP194),Potency (CP201),Potency (CP211),Potency (CP238),Potency (CP252),Potency (CP262),Potency (CP297),Potency (CP329),Potency (ICS),Potency (P93_24),Potency (TAB109)
O=C(O)[C@@H](O)[C@@H](O)[C@H](O)[C@H](O)CO,inactive,inactive,inactive,inactive,inactive,2 µM (active),inactive,inactive,inactive,inactive,inactive,inactive,inactive,inactive,inactive,inactive,inactive,2.24 µM (active),10 µM (active),10 µM (active)
C[C@]12CC[C@H]3c4ccc(O)cc4CC[C@@H]3[C@H]1CC[C@@H]2OP(=O)(O)O,inactive,inactive,inactive,inactive,,inactive,inactive,inactive,inactive,inactive,inactive,inactive,inactive,inactive,inactive,inactive,inactive,inactive,inactive,inactive
N[C@@H](Cc1ccccc1)C(=O)O,inactive,,inactive,inactive,inactive,inactive,inactive,inactive,inactive,inactive,inactive,inactive,inactive,inactive,inactive,inactive,inactive,inactive,inactive,inactive
CC1(C)[C@@H]2CC[C@]1(C)[C@@H](OC(=O)CSC#N)C2,inactive,inactive,inactive,inactive,inactive,,inactive,inactive,inactive,inactive,inactive,inactive,inactive,inactive,inactive,inactive,inactive,,inactive,inactive
